# Results reported in PubChem BioAssay (Tox21).
# Values without a mark were called inactive. Records with an inconclusive call do not appear. A call without a number means that no potency is given here. The source made the active and inactive calls. Unless noted, calls come from the whole dose curve; as a rule, active = well fitted curve in the direction sought with a large enough effect in the repeat runs; inconclusive = weak or mixed curves; inactive = no such curve, though single readings can be large; an effect the other way counts as inactive or inconclusive.
# Key:
# [1] = biological target: Thyrotropin receptor (Homo sapiens) (UniProt P16473); assay: qHTS assay to identify small molecule agonists of the thyroid stimulating hormone receptor (TSHR) signaling pathway (AID 1224843; calls by dose curve; note: nearly all actives have a fitted effect of over 45% in size)
# Chain of Thyrotropin receptor (Homo sapiens) (P16473 whole entry, looked up): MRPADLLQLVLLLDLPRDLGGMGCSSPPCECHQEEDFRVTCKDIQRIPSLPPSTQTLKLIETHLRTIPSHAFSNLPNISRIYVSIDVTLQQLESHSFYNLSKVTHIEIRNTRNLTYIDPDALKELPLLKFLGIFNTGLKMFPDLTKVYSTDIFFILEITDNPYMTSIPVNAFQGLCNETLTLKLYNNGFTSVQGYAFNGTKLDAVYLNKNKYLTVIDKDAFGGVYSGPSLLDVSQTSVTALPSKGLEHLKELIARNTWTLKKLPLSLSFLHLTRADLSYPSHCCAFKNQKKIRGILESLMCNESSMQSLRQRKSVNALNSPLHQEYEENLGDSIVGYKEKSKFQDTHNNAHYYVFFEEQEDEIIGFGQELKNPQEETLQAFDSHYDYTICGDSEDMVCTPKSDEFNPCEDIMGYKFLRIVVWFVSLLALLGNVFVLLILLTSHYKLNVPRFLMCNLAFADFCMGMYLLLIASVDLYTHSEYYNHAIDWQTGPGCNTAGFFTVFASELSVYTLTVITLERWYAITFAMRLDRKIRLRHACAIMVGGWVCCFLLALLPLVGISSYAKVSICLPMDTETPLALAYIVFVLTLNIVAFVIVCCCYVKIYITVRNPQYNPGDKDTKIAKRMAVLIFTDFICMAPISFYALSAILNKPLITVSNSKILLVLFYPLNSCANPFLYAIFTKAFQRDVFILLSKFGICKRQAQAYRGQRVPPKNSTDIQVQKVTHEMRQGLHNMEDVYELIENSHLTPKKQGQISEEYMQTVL
# In short: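 TSHR-expressing HEK293 cells (800 per well) were exposed to compounds for 30 min at room temperature. cAMP was then detected by HTRF competition with cAMP-d2 and anti-cAMP cryptate, read after 1 h at room temperature. Fifteen concentrations, triplicate.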
# [2] = qHTS assay to identify small molecule agonists of the hypoxia (HIF-1) signaling pathway - cell viability counter screen (AID 1224844; calls by dose curve; note: nearly all actives have a fitted effect of over 50% in size; note: potency is the fitted concentration of half-maximal effect)
# In short: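 ME-180 HRE-bla cells, 2,000/well, 0.5% dialyzed FBS; 5 hr settle, 17 hr compound at 37C/5% CO2; CCF4-AM reporter read first, then CellTiter-Glo luminescence after 30 min RT.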
# [3] = qHTS assay to identify small molecule agonists of H2AX (AID 1224845; active = well fitted activation curve with a large enough effect in the signal ratio in the repeat runs, not every such curve was filed as active; the % refers to the signal ratio; note: potency is the fitted concentration of half-maximal effect)
# In short: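 Wild-type CHO-K1 cells plated overnight, then exposed 3 hr at 37C to compounds at 15 concentrations (0.76% DMSO). Lysed, then HTRF anti-pH2AX(S139)-cryptate/anti-H2AX-d2 detection after 24 hr at room temperature; emissions 665 and 620 nm.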
# [4] = qHTS assay to identify small molecule agonists of H2AX - cell viability counter screen (AID 1224847; calls by dose curve; note: nearly all actives have a fitted effect of over 30% in size; note: potency is the fitted concentration of half-maximal effect; for activity change, negative = cytotoxicity: top concentration of the series differs between compounds)
# In short: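 Compounds tested at 15 concentrations were incubated 3 hr at 37C with wild-type CHO-K1 cells; cellular ATP-based luminescence (CellTiter-Glo) indicated viability.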
# [5] = qHTS RealTime-Glo MT Cell Viability Assay in HepG2 cells - 24 hour (AID 1224867); note: nearly all actives have a fitted effect of over 50% in size
# In short: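 HepG2 cells (600/well) were dispensed with RealTime-Glo reagents, incubated 5 h at 37 °C, then treated with compounds in DMSO for up to 40 h. Nonlytic NanoLuc luminescence reflecting viable cells was read at each stated time point.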
# [6] = qHTS RealTime-Glo MT Cell Viability Assay in HEK293 cells - 32 hour (AID 1224868); note: nearly all actives have a fitted effect of over 50% in size; note: potency is the fitted concentration of half-maximal effect; for activity change, negative = cytotoxic: top concentration of the series differs between compounds
# In short: (§1)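 HEK293 cells seeded with NanoLuc/prosubstrate reagent, rested 5 h at 37 C, then dosed and kept at 37 C up to 40 h. Nonlytic real-time luminescence from viable cells read at 0, 8, 16, 24, 32 and 40 h.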
# [7] = A CellTox Green Cytotoxicity Assay to monitor cytotoxicity in HEK293 cells - 0 hour (AID 1224869); note: nearly all actives have a fitted effect of over 50% in size; note: potency is the fitted concentration of half-maximal effect
# In short: (§2)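 Nonlytic real-time cytotoxicity: HEK293 + CellTox Green reagent plated, 5 h preincubation, pintool compound addition (23 nL in DMSO), 37 C for 40 h, fluorescence measured at successive time points.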
# [8] = qHTS RealTime-Glo MT Cell Viability Assay in HepG2 cells - 40 hour (AID 1224870); note: nearly all actives have a fitted effect of over 50% in size; note: potency is the fitted concentration of half-maximal effect
# In short: (§3)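 HepG2 cells mixed with RealTime-Glo MT reagents (NanoLuc plus cell-permeant prosubstrate) were seeded at 600 cells/well, incubated 5 h at 37 C/5% CO2, then pinned with compounds in DMSO; nonlytic luminescence tracked viability during 40 h treatment.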
# [9] = A CellTox Green Cytotoxicity Assay to monitor cytotoxicity in HEK293 cells - 40 hour (AID 1224871); note: nearly all actives have a fitted effect of over 45% in size; note: potency is the fitted concentration of half-maximal effect
# In short: as §2
# [10] = qHTS RealTime-Glo MT Cell Viability Assay in HEK293 cells - 16 hour (AID 1224872)
# In short: as §1
# [11] = qHTS RealTime-Glo MT Cell Viability Assay in HEK293 cells - 40 hour (AID 1224874); details: RealTime-Glo luminescence; max response: stronger effect = lower value; note: nearly all actives have a fitted effect of over 50% in size; note: potency is the fitted concentration of half-maximal effect
# In short: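 Cells were seeded together with NanoLuc luciferase and a prosubstrate that viable cells reduce to a luciferase substrate. After a 5 h incubation at 37 C/5% CO2, compounds were added and luminescence was measured repeatedly during 40 h of treatment.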
# [12] = qHTS assay to identify small molecule antagonists of the estrogen related receptor signaling pathway with the pleiotropic PPARgamma coactivator (PGC) from Tox21 10K library - cell viability counter screen (AID 1224840; active = well fitted cell-killing curve with a large enough effect in the repeat runs, not every such curve was filed as active; note: nearly all actives have a fitted effect of over 40% in size)
# In short: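 PGC/ERR cells, 2,000/well; 6 h pre-incubation 37 C/5% CO2; cpd in DMSO via pin tool; 17.5 h 37 C; CellTiter-Fluor, 30 min; fluorescence.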
# [13] = qHTS assay to identify small molecule agonists of the hypoxia (HIF-1) signaling pathway (AID 1224846; active = well fitted activation curve with a large enough effect in the signal ratio in the repeat runs, not every such curve was filed as active; the % refers to the signal ratio)
# In short: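 Cell line: CellSensor HRE-bla ME-180; 2,000 cells/well; 0.5% dialyzed FBS; 5 h preincubation; DMSO compound pin transfer; 17 h, 37C, 5% CO2; CCF4-AM added; bla FRET signal scored for activation.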
# [14] = qHTS RealTime-Glo MT Cell Viability Assay in HepG2 cells - 8 hour (AID 1224873); note: nearly all actives have a fitted effect of over 55% in size
# In short: as §3
# [15] = qHTS assay to identify small molecule antagonists of the estrogen related receptor signaling pathway with the pleiotropic PPARgamma coactivator (PGC) from Tox21 10K library (AID 1224841; call rule not given here)
# In short: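 PGC/ERR cell line, 2,000 cells/well; 6 h pre-incubation 37 C/5% CO2; compounds (DMSO) pinned in; 18 h, 37 C; One-Glo, 30 min RT; luminescence.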
# [16] = qHTS assay to identify small molecule agonists of the estrogen related receptor signaling pathway with the pleiotropic PPARgamma coactivator (PGC) from Tox21 10K library (AID 1224842); note: nearly all actives have a fitted effect of over 15% in size
# In short: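 PGC/ERR reporter cells (NTP line) were seeded 2,000 per well, rested 6 h at 37 C/5% CO2, then pin-dosed with compounds in DMSO for 18 h at 37 C; luciferase read by One-Glo luminescence after 30 min at room temperature.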
# [17] = qHTS assay to identify small molecule antagonists of the estrogen related receptor (ERR) signaling pathway from Tox21 library (AID 1224848)
# In short: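 Cells: ERR line, 2,000/well; 6 h preincubation 37 C/5% CO2. Cpd in DMSO via pin tool; 18 h, 37 C. ONE-Glo, 30 min RT, luminescence.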
# [18] = qHTS assay to identify small molecule agonists of the estrogen related receptor (ERR) signaling pathway from Tox21 library (AID 1224849; calls by dose curve; note: nearly all actives have a fitted effect of over 15% in size); details: ERR reporter cell line, ONE-Glo luciferase, 18 h; at 92.4 µM (top of the series) unless noted
# In short: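 ERR cells, 6 h pre-incubation 37 C/5% CO2; cpd in DMSO pinned; 18 h 37 C; ONE-Glo added, 30 min RT; luminescence read. Agonist mode, qHTS.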
compound,measurement,setting,value
NC(=O)C1CO1 (configuration not stated),Potency,[1],inactive
same,Potency,[2],inactive
same,Potency,[3],inactive
same,Potency,[4],inactive
same,Potency,[5],inactive
same,Potency,[6],inactive
same,Potency,[7],inactive
same,Potency,[8],inactive
same,Potency,[9],inactive
same,Potency,[10],inactive
same,max response,[11],3.16%
COc1c(Br)cc(Br)c(C)c1Br,Potency,[12],inactive
same,Potency,[1],inactive
same,Potency,[2],inactive
same,Potency,[13],inactive
same,Potency,[4],inactive
same,Potency,[6],inactive
same,Potency,[7],inactive
same,Potency,[8],inactive
same,Potency,[9],inactive
same,Potency,[10],inactive
same,Potency,[14],inactive
same,max response,[11],1.46%
Cc1ccc(C2OC[C@@H]3OC(c4ccc(C)cc4)O[C@H]([C@H](O)CO)[C@@H]3O2)cc1 (some centres not stated),Potency,[12],inactive
same,Potency,[1],inactive
same,Potency,[2],inactive
same,Potency,[3],inactive
same,Potency,[4],inactive
same,Potency,[5],inactive
same,Potency,[8],inactive
same,Potency,[14],inactive
CN(C/C=C/c1ccccc1)Cc1cccc2ccccc12,Potency,[12],inactive
same,Potency,[1],inactive
same,Potency,[2],inactive
same,Potency,[3],55.2 µM (active)
same,Potency,[4],43.8 µM (active)
same,Potency,[7],19 µM (active)
same,Potency,[9],21.3 µM (active)
same,Potency,[10],inactive
[Cl][Eu]([Cl])[Cl],Potency,[12],inactive
same,Potency,[2],inactive
same,Potency,[13],inactive
same,Potency,[4],inactive
same,Potency,[6],inactive
same,Potency,[7],inactive
same,Potency,[8],inactive
same,Potency,[9],inactive
same,Potency,[10],inactive
same,Potency,[14],inactive
same,max response,[11],-1.1%
C=CC(=O)OCC(Br)CBr (configuration not stated),Potency,[12],inactive
same,Potency,[1],inactive
same,Potency,[3],inactive
same,Potency,[4],inactive
same,Potency,[7],inactive
same,Potency,[8],inactive
same,Potency,[14],inactive
C/C(=C\c1ccc(C(=O)O)cc1)c1ccc2c(c1)C(C)(C)CCC2(C)C,Potency,[12],inactive
same,Potency,[1],inactive
same,Potency,[3],inactive
same,Potency,[13],inactive
same,Potency,[4],inactive
same,Potency,[6],inactive
same,Potency,[7],inactive
same,Potency,[8],inactive
same,Potency,[10],inactive
same,Potency,[14],inactive
same,max response,[11],-17.3%
CS(=O)(=O)c1ccc([C@@H](CC2CCCC2)C(=O)Nc2cnccn2)cc1Cl,Potency,[4],101 µM (active)
Cn1c(=O)[nH]c2ncn(C)c2c1=O,Potency,[12],inactive
same,Potency,[1],inactive
same,Potency,[2],inactive
same,Potency,[3],inactive
same,Potency,[4],inactive
same,Potency,[5],inactive
same,Potency,[6],inactive
same,Potency,[7],inactive
same,Potency,[8],inactive
same,Potency,[10],inactive
same,max response,[11],3.46%
CCCCC/C=C\C=C\C(=O)OCC,Potency,[2],51 µM (active)
same,Potency,[3],59 µM (active)
same,Potency,[4],inactive
same,Potency,[8],51 µM (active)
same,Potency,[14],inactive
same,Potency,[11],57.2 µM (active)
CCOc1ccc([N+](=O)[O-])cc1,Potency,[12],inactive
same,Potency,[2],inactive
same,Potency,[3],inactive
same,Potency,[13],inactive
same,Potency,[4],inactive
same,Potency,[5],inactive
same,Potency,[7],inactive
same,Potency,[8],inactive
same,Potency,[9],44.3 µM (active)
same,Potency,[14],inactive
same,Potency,[11],49.7 µM (active)
O=[N+]([O-])c1ccc(CO)cc1,Potency,[2],inactive
same,Potency,[3],inactive
same,Potency,[4],inactive
same,Potency,[5],inactive
same,Potency,[6],inactive
same,Potency,[7],inactive
same,Potency,[9],inactive
same,Potency,[10],inactive
same,Potency,[14],inactive
same,max response,[11],7.7%
C=C(C)C1CCC(C)CC1O (configuration not stated),Potency,[12],inactive
same,Potency,[1],inactive
same,Potency,[2],inactive
same,Potency,[3],inactive
same,Potency,[4],inactive
same,Potency,[6],inactive
same,Potency,[7],inactive
same,Potency,[8],inactive
same,Potency,[10],inactive
same,Potency,[14],inactive
same,max response,[11],5.16%
O=C1OC(O)C(C(Cl)Cl)=C1Cl (configuration not stated),Potency,[1],inactive
same,Potency,[4],inactive
same,Potency,[9],inactive
CC(C)c1ccc2sc3ccccc3c(=O)c2c1,Potency,[12],inactive
same,Potency,[2],inactive
same,Potency,[3],inactive
same,Potency,[13],inactive
same,Potency,[4],50.5 µM (active)
same,Potency,[7],inactive
same,Potency,[8],inactive
same,Potency,[9],inactive
same,Potency,[14],inactive
CC(C)=CCC[C@H](C)CC=O,Potency,[12],inactive
same,Potency,[1],inactive
same,Potency,[2],inactive
same,Potency,[3],inactive
same,Potency,[4],inactive
same,Potency,[5],inactive
same,Potency,[6],inactive
same,Potency,[7],inactive
same,Potency,[8],inactive
same,Potency,[10],inactive
same,max response,[11],11.6%
C[C@H]1O[C@@H](O[C@H]2CC[C@@]3(C)[C@H](CC[C@@H]4[C@@H]3C[C@@H](O)[C@]3(C)[C@@H](C5=CC(=O)OC5)CC[C@]43O)C2)C[C@H](O)[C@@H]1O[C@H]1C[C@H](O)[C@H](O[C@H]2C[C@H](O)[C@H](O[C@@H]3O[C@H](CO)[C@@H](O)[C@H](O)[C@H]3O)[C@@H](C)O2)[C@@H](C)O1,Potency,[15],0.335 µM (active)
same,Potency,[16],inactive
same,Potency,[2],0.379 µM (active)
same,Potency,[3],inactive
same,Potency,[13],inactive
same,Potency,[4],inactive
same,Potency,[17],0.376 µM (active)
same,"activity change, positive = activation",[18],-54.9% [at 42.5 µM]
same,Potency,[5],inactive
same,Potency,[6],0.239 µM (active)
same,Potency,[7],inactive
same,Potency,[8],inactive
same,Potency,[9],inactive
same,Potency,[14],inactive
same,Potency,[11],0.239 µM (active)
CC/C=C\C/C=C\C/C=C\CCCCCCCC(=O)OC,Potency,[2],inactive
same,Potency,[6],inactive
same,Potency,[7],inactive
same,Potency,[8],inactive
same,Potency,[10],inactive
same,Potency,[14],inactive
same,max response,[11],-12.1%
C1=CCCC1,Potency,[12],inactive
same,Potency,[1],inactive
same,Potency,[2],inactive
same,Potency,[3],inactive
same,Potency,[4],inactive
same,Potency,[5],inactive
same,Potency,[8],inactive
CCCCNc1ccc(NCCCC)c2c1C(=O)c1ccccc1C2=O,"viability change, negative = cytotoxic",[12],-1.23% [at 19 µM]
same,activation,[1],-9.62% [at 19 µM]
same,"activity change, negative = cytotoxicity",[2],-26.2% [at 15.8 µM]
same,"activity change, negative = cytotoxicity",[4],-12.2% [at 31.6 µM]
same,"activity change, negative = cytotoxicity",[5],-2.93% [at 15.8 µM]
same,"activity change, negative = cytotoxic",[6],1.33% [at 15.8 µM]
same,cytotoxicity,[7],1.41% [at 15.8 µM]
same,"activity change, negative = cytotoxic",[8],-5.13% [at 15.8 µM]
same,cytotoxicity increase,[9],-1.5% [at 15.8 µM]
same,"activity change, negative = cytotoxicity",[10],9.94% [at 15.8 µM]
same,"viability change, negative = cytotoxic",[14],0.0909% [at 15.8 µM]
same,max response,[11],-1.48%
